# Experimental data taken from PubChem BioAssay (NCATS).
# Several values for one entry are separate records, joined by “and”; a condition that tells them apart may be missing. Equal entries are not always repeated. Inconclusive results are not listed. Where a call stands in place of a potency, no number is given. Activity calls are given as the source filed them. Unless noted, calls come from the whole dose curve.
# Tests used:
# [1] = biological target: Estrogen receptor (Homo sapiens) (UniProt P03372); assay: qHTS assay for small molecule antagonists of estrogen receptor alpha signaling (AID 588513; active = well fitted curve in the direction sought with a large enough effect in the signal ratio, with a control signal flat, not every such curve was filed as active; the % refers to the signal ratio); conditions: ER-alpha-UAS-bla HEK293, beta-lactamase ratio, antagonist mode; series mostly up to 76.9 µM
# Outline: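 Cells were plated at 5000/well and incubated 4 h at 37 C. Compounds were added as 1:2 dilution series, duplicates. 17-beta-estradiol (0.5nM final) was added for 18 h before CCF4 detection.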
# [2] = biological target: Bile acid receptor (Homo sapiens) (UniProt Q96RI1); assay: qHTS assay for small molecule antagonists of farnesoid X receptor signaling (AID 588526); conditions: HEK293T FXR-UAS-bla, beta-lactamase ratio, antagonist mode; series mostly up to 76.7 µM
# Outline: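 Antagonist mode: titrated compounds tested against chenodeoxycholic acid stimulation (normalized to 50 uM CDCA and DMSO) in GeneBLAzer HEK293T cells for 16 h. Beta-lactamase read by CCF4 fluorescence; IC50 from Hill fits.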
# [3] = biological target: DNA dC->dU-editing enzyme APOBEC-3G (Homo sapiens) (UniProt Q9HC16); assay: qHTS for inhibitors of Vif-A3G interactions: Validation (AID 588379; active = well fitted inhibition curve with a large enough effect); conditions: Vif-A3G protein interaction assay; series mostly up to 46.1 µM
# Outline: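 HeLa cells stably expressing Vif and A3G-eYFP, 700 cells/well, incubated overnight at 37 deg C, then exposed to compound overnight at 37 deg C. Inhibition of Vif-mediated degradation read as increased yellow fluorescence (Ex 488/Em 500-530) by laser-scanning cytometry.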
# [4] = qHTS assay for small molecule antagonists of peroxisome proliferator-activated receptor delta signaling (AID 588535; active = well fitted inhibition curve with a large enough effect in the signal ratio, with a control signal flat, not every such curve was filed as active; the % refers to the signal ratio;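 for max response: cells co-treated with a PPAR-delta agonist as stimulator during compound exposure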); conditions: HEK293T PPARd-UAS-bla, beta-lactamase FRET ratio, 18 h; 460 nm channel
# Outline: (§1)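 Antagonist-mode beta-lactamase reporter (GeneBLAzer PPAR-delta-UAS-bla) in HEK293T cells, 2% charcoal/dextran FBS, 4000 cells/well. Compound titrations, 18 h at 37 C; CCF4 ratio read, IC50 and efficacy from Hill fits.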
# [5] = biological target: Peroxisome proliferator-activated receptor delta (Homo sapiens) (UniProt Q03181); assay: as above; conditions: HEK293T PPARd-UAS-bla, beta-lactamase FRET ratio, 18 h; series mostly up to 76.7 µM
# Outline: as §1
# [6] = biological target: Glucocorticoid receptor (Homo sapiens) (UniProt P04150); assay: qHTS assay for small molecule agonists of glucocorticoid receptor signaling (AID 588532; active = well fitted curve in the direction sought with a large enough effect in the signal ratio, with a control signal flat; the % refers to the signal ratio); conditions: HeLa MMTV-bla, beta-lactamase ratio, agonist, 18 h; stronger effect = higher value; percent of dexamethasone control, DMSO zero
# Outline: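 Cells were plated and rested 3-5 h at 37 C, compounds were added in titration and incubated 18 h, then CCF4 substrate was loaded for 2 h at RT before reading blue/green fluorescence. EC50 came from Hill-equation fitting.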
# [7] = biological target: Glucocorticoid receptor (Homo sapiens) (UniProt P04150); assay: qHTS assay for small molecule antagonists of glucocorticoid receptor signaling (AID 588533; active = well fitted inhibition curve with a large enough effect in the signal ratio, with a control signal flat, not every such curve was filed as active; the % refers to the signal ratio;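 note: cells stimulated with 2 nM dexamethasone as agonist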); conditions: HeLa MMTV-bla, GRE beta-lactamase ratio, antagonist mode, 18 h; series mostly up to 76.8 µM
# Outline: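 Antagonist-mode qHTS: compound titrations added to GRE-bla HeLa cells, then dexamethasone 2 nM final; 18 h, 37 C. CCF4 FRET fluorescence normalized to dexamethasone and DMSO; IC50 from Hill fit.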
# [8] = biological target: Androgen receptor (Homo sapiens) (UniProt P10275); assay: qHTS assay for small molecule antagonists of androgen receptor signaling (AID 588516; active = well fitted curve in the direction sought with a large enough effect in the signal ratio, with a control signal flat, not every such curve was filed as active; the % refers to the signal ratio); conditions: AR-UAS-bla HEK293, beta-lactamase ratio, antagonist mode, 16 h; series mostly up to 76.8 µM
# Outline: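 Antagonist-mode qHTS: inhibition of R1881 (10 nM)-driven beta-lactamase expression in GripTite HEK 293 cells is measured after 16 h; values are Hill-derived IC50s normalized between R1881 and DMSO wells.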
# [9] = biological target: Androgen receptor (Homo sapiens) (UniProt P10275); assay: qHTS assay for small molecule agonists of androgen receptor signaling (AID 588515; active = well fitted curve in the direction sought with a large enough effect in the signal ratio, with a control signal flat; the % refers to the signal ratio); conditions: AR-UAS-bla HEK293, beta-lactamase ratio, agonist 16 h; stronger effect = higher value
# Outline: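 EC50 and efficacy came from Hill fits of titrations (up to 92 uM) normalized to 30 nM R1881 as 100% and DMSO as 0%. Compound exposure was 16 h at 37 C on AR-UAS-bla HEK293 cells, with a 405/460/530 nm CCF4 fluorescence read.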
# Sequence of Estrogen receptor (Homo sapiens) (P03372 whole entry, looked up): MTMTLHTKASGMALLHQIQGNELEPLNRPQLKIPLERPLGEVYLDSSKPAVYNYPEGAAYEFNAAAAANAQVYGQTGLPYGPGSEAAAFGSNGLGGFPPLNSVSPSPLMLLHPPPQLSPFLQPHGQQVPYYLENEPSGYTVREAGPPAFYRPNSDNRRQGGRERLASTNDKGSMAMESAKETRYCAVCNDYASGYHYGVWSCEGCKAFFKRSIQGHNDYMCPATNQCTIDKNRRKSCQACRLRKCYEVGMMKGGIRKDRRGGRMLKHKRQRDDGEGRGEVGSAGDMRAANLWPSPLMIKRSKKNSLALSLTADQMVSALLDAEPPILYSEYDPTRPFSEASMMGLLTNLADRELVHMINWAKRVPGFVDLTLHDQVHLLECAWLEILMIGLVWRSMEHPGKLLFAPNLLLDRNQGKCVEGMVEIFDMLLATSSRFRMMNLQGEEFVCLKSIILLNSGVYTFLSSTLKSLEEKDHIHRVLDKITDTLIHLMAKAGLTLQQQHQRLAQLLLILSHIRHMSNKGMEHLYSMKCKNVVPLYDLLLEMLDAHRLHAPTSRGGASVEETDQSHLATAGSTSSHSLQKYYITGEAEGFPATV
# Sequence of Androgen receptor (Homo sapiens) (P10275 whole entry, looked up): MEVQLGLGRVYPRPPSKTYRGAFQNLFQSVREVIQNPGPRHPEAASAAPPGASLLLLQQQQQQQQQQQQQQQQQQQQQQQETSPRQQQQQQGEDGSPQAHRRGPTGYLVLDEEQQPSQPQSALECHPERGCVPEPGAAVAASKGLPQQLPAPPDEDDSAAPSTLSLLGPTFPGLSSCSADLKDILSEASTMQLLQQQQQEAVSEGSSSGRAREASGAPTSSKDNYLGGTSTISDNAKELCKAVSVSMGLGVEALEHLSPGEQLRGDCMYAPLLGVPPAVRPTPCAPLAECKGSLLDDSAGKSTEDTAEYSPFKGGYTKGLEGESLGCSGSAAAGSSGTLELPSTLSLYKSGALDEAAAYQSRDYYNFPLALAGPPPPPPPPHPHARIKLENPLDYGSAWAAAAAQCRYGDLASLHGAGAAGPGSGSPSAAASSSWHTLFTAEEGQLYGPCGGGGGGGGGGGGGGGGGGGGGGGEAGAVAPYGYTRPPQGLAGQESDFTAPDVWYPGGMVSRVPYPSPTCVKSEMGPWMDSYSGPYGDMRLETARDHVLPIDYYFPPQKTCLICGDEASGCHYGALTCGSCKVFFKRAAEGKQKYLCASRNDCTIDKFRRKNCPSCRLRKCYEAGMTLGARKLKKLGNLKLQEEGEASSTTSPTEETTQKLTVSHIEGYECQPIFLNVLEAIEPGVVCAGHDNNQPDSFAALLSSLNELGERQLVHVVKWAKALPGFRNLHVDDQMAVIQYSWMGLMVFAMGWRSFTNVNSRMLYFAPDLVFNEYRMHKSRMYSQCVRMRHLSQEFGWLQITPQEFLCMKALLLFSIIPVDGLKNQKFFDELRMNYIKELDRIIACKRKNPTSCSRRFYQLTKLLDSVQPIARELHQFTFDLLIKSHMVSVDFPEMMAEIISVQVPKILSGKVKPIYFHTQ
# Sequence of DNA dC->dU-editing enzyme APOBEC-3G (Homo sapiens) (Q9HC16 whole entry, looked up): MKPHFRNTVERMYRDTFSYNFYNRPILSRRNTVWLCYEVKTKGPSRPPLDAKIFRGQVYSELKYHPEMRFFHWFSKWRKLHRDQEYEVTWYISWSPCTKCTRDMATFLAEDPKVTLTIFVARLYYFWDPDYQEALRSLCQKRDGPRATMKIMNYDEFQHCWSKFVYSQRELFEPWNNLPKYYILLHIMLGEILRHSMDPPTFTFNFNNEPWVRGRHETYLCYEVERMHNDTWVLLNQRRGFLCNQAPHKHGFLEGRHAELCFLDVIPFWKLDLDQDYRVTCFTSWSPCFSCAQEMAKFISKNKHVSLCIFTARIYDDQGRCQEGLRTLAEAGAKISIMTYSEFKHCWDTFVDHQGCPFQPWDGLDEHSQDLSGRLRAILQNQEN
# Sequence of Glucocorticoid receptor (Homo sapiens) (P04150 whole entry, looked up): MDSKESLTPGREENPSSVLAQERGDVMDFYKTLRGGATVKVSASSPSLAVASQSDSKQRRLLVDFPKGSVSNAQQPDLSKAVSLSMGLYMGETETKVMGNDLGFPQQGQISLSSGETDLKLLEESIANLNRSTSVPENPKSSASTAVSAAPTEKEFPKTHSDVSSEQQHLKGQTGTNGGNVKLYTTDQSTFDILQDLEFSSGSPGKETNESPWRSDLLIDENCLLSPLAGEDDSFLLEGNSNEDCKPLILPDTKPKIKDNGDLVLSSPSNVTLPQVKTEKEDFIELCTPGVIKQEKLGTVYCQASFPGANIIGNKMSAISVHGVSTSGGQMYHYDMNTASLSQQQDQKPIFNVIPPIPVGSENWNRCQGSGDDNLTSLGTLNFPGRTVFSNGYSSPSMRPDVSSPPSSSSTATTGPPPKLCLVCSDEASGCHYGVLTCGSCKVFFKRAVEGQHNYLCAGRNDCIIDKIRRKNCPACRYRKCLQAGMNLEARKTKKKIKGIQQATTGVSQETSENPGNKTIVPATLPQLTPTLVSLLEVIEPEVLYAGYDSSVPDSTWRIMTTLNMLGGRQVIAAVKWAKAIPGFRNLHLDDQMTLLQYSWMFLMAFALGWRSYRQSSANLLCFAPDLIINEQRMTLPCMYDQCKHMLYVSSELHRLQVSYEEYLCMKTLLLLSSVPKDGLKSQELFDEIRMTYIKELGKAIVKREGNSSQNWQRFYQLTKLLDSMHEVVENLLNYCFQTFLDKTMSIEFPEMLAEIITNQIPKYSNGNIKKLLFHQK
# Sequence of Bile acid receptor (Homo sapiens) (Q96RI1 whole entry, looked up): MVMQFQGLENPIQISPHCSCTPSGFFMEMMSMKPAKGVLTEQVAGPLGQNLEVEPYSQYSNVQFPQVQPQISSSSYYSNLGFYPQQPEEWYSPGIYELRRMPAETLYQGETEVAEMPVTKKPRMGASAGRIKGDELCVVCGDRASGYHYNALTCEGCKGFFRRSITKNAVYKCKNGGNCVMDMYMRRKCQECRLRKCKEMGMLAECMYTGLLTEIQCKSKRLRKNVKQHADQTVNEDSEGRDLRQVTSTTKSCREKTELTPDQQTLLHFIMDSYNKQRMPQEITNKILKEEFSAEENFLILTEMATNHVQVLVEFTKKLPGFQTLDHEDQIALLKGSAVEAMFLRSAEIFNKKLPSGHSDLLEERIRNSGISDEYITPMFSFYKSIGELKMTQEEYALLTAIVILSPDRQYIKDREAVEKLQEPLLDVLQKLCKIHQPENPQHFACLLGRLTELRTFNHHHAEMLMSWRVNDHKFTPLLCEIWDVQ
# Sequence of Peroxisome proliferator-activated receptor delta (Homo sapiens) (Q03181 whole entry, looked up): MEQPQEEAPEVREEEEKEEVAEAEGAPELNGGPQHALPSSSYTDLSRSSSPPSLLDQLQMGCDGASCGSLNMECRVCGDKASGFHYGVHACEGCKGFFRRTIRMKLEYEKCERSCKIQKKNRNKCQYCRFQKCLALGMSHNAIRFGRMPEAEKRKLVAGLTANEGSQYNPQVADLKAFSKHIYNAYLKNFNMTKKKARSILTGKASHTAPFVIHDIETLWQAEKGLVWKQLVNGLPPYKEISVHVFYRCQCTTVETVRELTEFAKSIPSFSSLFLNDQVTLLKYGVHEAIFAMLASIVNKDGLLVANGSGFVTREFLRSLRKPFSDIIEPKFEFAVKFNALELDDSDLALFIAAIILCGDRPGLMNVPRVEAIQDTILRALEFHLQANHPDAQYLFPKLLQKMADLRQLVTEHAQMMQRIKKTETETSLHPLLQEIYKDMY
structure (smiles),measurement,setting,value
CC/C=C\C/C=C\C/C=C\CCCCCCCC(=O)O,Potency,[1],inactive
same,outcome,[2],inactive
N[C@H](CC(=O)O)C(=O)O,outcome,[3],inactive
Nc1ncnc2c1ncn2[C@H]1CC[C@@H](CO)O1,Potency,[1],inactive
same,outcome,[2],inactive
same,max response,[4],-13.3% and 61.6%
same,outcome,[5],inactive
NC(N)=O,Potency,[1],inactive
CC(C)O,Potency,[1],inactive
same,outcome,[2],inactive
same,max response,[4],15.2%
same,outcome,[5],inactive
OCC(O)CO,Potency,[1],inactive
same,outcome,[2],inactive
same,activation,[6],2.41% (inactive) and -1.45% (inactive)
same,Potency,[7],inactive
same,max response,[4],-8.63%
same,outcome,[5],inactive
CCCCC(CC)COS(=O)(=O)O (stereo not drawn),Potency,[1],inactive
same,outcome,[2],inactive
same,max response,[4],-7.66%
same,outcome,[5],inactive
OCCOCCOCCO,Potency,[1],inactive
same,outcome,[8],inactive
same,activation,[6],-3.1% (inactive) and -7.85% (inactive)
same,Potency,[7],inactive
O=C(O)Cc1nn(Cc2ccc(Br)cc2F)c(=O)c2ccccc12,outcome,[3],inactive
C[C@@](Cc1ccc(O)c(O)c1)(NN)C(=O)O,outcome,[3],inactive
Cc1ccc(S(=O)(=O)NCl)cc1,Potency,[1],inactive
same,activation,[6],0.935% (inactive)
same,Potency,[7],inactive
same,max response,[4],-27%
same,outcome,[5],inactive
CC(C)CCCCCCc1ccc(O)cc1,activation,[6],-1.88% (inactive)
same,Potency,[7],inactive
same,max response,[4],-43.1%
same,outcome,[5],inactive
O=P(O)(O)O,outcome,[2],inactive
same,activation,[6],-2.92% (inactive)
same,Potency,[7],inactive
ClC(Cl)Cl,outcome,[2],inactive
same,activation,[6],-4.49% (inactive)
same,Potency,[7],inactive
CCCCC,outcome,[2],inactive
same,activation,[6],1.13% (inactive)
same,Potency,[7],inactive
same,max response,[4],25%
same,outcome,[5],inactive
CC(C)CCC[C@@H](C)[C@H]1CC[C@H]2[C@@H]3CC=C4C[C@@H](O)CC[C@]4(C)[C@H]3CC[C@]12C,outcome,[2],inactive
same,activation,[6],13.5% (inactive)
CC1=CCC2CC1C2(C)C (stereo not drawn),Potency,[1],inactive
same,activation,[6],3.24% (inactive)
same,Potency,[7],inactive
same,max response,[4],-1.04%
same,outcome,[5],inactive
C=CC(C)(O)CC/C=C(\C)CCC=C(C)C (stereo not drawn),outcome,[2],inactive
same,activation,[6],1.37% (inactive)
same,Potency,[7],inactive
same,max response,[4],18.5%
same,outcome,[5],inactive
CC1=CC(=O)NS(=O)(=O)O1,outcome,[2],inactive
same,activation,[6],-3.71% (inactive)
same,Potency,[7],inactive
same,max response,[4],2.47% and 22.8%
same,outcome,[5],inactive
CCCCCCCCCCCCCCCCCC(=O)OC[C@@H](O)[C@H]1OC[C@H](O)[C@H]1O,activation,[9],14.2% (inactive)
same,outcome,[8],inactive
same,outcome,[2],inactive
same,activation,[6],3.63% (inactive)
same,Potency,[7],inactive
same,max response,[4],30.1%
same,outcome,[5],inactive
Cc1ncc[nH]1,outcome,[2],inactive
same,Potency,[7],inactive
same,max response,[4],34.3%
same,outcome,[5],inactive
CCOC(C)OCC,activation,[6],-4.92% (inactive)
same,Potency,[7],inactive
C=C1C(CCl)(CCl)C2(Cl)C(Cl)C(Cl)C1(Cl)C2(Cl)Cl (stereo not drawn),activation,[9],-14.5% (inactive)
Oc1cccc(O)c1O,Potency,[1],inactive
same,activation,[6],11% (inactive)
same,max response,[4],-13.9%
same,outcome,[5],inactive
CN(CCO)CC(O)Cn1cnc2c1c(=O)n(C)c(=O)n2C (stereo not drawn) (tested in a mixture with another compound),outcome,[2],inactive
same,max response,[4],15.9%
same,outcome,[5],inactive
CCCCO,outcome,[2],inactive
same,max response,[4],1.82%
same,outcome,[5],inactive
Nc1nccs1,activation,[6],10.5% (inactive)
same,max response,[4],-9.51%
same,outcome,[5],inactive
N[C@@H](Cc1cc(I)c(Oc2ccc(O)c(I)c2)c(I)c1)C(=O)O,activation,[6],-18.8% (inactive)
same,Potency,[7],inactive
same,max response,[4],53.8%
same,outcome,[5],inactive
Cc1ccc(S(=O)(=O)O)cc1C,Potency,[1],inactive
same,activation,[6],2.36% (inactive)
same,Potency,[7],inactive
same,max response,[4],-12.1%
same,outcome,[5],inactive
CO,max response,[4],-4.23%
same,outcome,[5],inactive
CO/N=C(/C(=O)N[C@@H]1C(=O)N2C(C(=O)O)=C(COC(N)=O)CS[C@H]12)c1ccco1,activation,[6],5.73% (inactive)
same,Potency,[7],inactive
NCCN,Potency,[1],inactive
same,max response,[4],42.1%
same,outcome,[5],inactive
C/C=C/C=C/C(=O)O,max response,[4],0.118%
same,outcome,[5],inactive
C[Si](C)(C)O[Si](C)(C)C,outcome,[2],inactive
same,max response,[4],8.43%
same,outcome,[5],inactive
CC(C)[C@@H]1CC[C@@H](C)C[C@H]1O,activation,[9],9.8% (inactive)
same,outcome,[8],inactive
same,outcome,[2],inactive
same,max response,[4],-3.98%
same,outcome,[5],inactive
OC[C@H]1O[C@@](CO)(O[C@H]2O[C@H](CO)[C@@H](O)[C@H](O)[C@H]2O)[C@@H](O)[C@@H]1O,max response,[4],-16.8%
same,outcome,[5],inactive
COC(=O)c1ccccc1O,Potency,[1],inactive
same,max response,[4],-8.84% and 15.6%
same,outcome,[5],inactive
CO[C@@H]1[C@H](OC(=O)/C=C/C=C/C=C/C=C/C(=O)O)CC[C@]2(CO2)[C@H]1[C@@]1(C)O[C@@H]1CC=C(C)C,activation,[6],-1.18% (inactive)
same,Potency,[7],inactive
same,max response,[4],39.3%
same,outcome,[5],inactive
O=C(OCc1ccccc1)c1ccc(O)cc1,Potency,[7],inactive
